Test results from PubChem BioAssay (Tox21).
Inconclusive results are not listed. Values without a mark were called inactive. Activity calls are given as the source filed them. Calls follow the shape of the dose curve; as a rule, active = well fitted cell-killing curve with a large enough effect in the repeat runs; inconclusive = weak or mixed curves, or effect the other way; inactive = no such curve, though single readings can be large or run the other way.

Test: qHTS assay to identify small molecule antagonists of the retinoid-related orphan receptor gamma (ROR-gamma) signaling pathway - cell viability counter screen (AID 1159520); also: nearly all actives have a fitted effect of over 50% in size
Settings: Tet-on RORgamma CHO cells viability, ATP luminescence, 16 h; series mostly up to 92.4 µM
Source text: U.S. Tox21 Program National Center for Advancing Translational Sciences [NCATS] NIH Chemical Genomics Center [NCGC] U.S. Environmental Protection Agency [EPA] National Institutes of Environmental Health Sciences [NIEHS] National Toxicology Program [NTP] U.S. Food and Drug Administration [FDA] Tox21 Assay Overview: Nuclear steroid hormone receptors are involved in many biological processes including inflammatory responses, cell proliferation, and apoptosis. Environmental factors or compounds disrupting these nuclear receptor pathways and gene expression may promote susceptibility to immunotoxicants and autoimmune diseases. One important group of these expression factors are the retinoid-related orphan receptors. To assess compounds that may interfere with the retinoid-related orphan receptor gamma (ROR-gamma) transcription factor, a cell-based luciferase assay was used. The CHO cell-based assay utilizes a TET-inducible ROR expression factor and ROR response element-LUC reporter gene. Reporter gene activity was induced using Doxycycline Hyclate and measured after 16 hr incubation. Tet-on ROR gamma CHO cells were used to screen against the Tox21 10K compound library for cytotoxicity by measuring the viability of the cells based on the quantitation of the ATP.
Tox21 Assay Protocol Summary: Tet-on ROR gamma CHO cells were dispensed at 1,000 cells in 4 uL of culture medium per well into white wall/solid bottom 1536-well plates using a Multidrop Combi (Thermo Scientific, Waltham, MA) dispenser. Following incubation at 37 C and 5% CO2 for 4 hr, 23 nL of compounds dissolved in DMSO, positive controls or DMSO only were transferred by a Pintool station (Kalypsys, San Diego, CA) and after 2 hr incubation at 37 C, one ul of 1 uM (final concentration) of Doxycycline Hyclate was added to all the wells by using a Flying Reagent Dispenser (FRD) (Aurora Discovery, San Diego, CA). After 16 hr incubation at 37 C and 5% CO2, 5 uL of CellTiter-Glo reagent (Promega Corporation, Madison, WI) was added to each assay plate using FRD. After 30 min incubation at room temperature, luminescence was quantified on a ViewLux plate reader (Perkin Elmer, Waltham, MA).
% is scaled to controls: 0 for no effect and ±100 for the full control effect.

SMILES | outcome | activity, negative = cytotoxicity
CCOc1ccc(C(=O)OCCN(CC)CC)cc1 | inactive | 
Cc1cc2c(cc1S(N)(=O)=O)S(=O)(=O)CCC2 | inactive | 
CN(C)CCCNCCCN(C)C | inactive | 
CC1=CC(C)C(C=O)CC1 (stereo not given) | inactive | 
CCO/C([O-])=N/c1c[n+](N2CCOCC2)no1 | inactive | 
C=C[Si](OC(=C)C)(OC(=C)C)OC(=C)C | inactive | 
CCCCCCCCCCCCN(CCCCCCCCCCCC)CCCCCCCCCCCC | inactive | 
O=C1CCCC(=O)C1 | inactive | 
CCCCOCCOCCOCc1cc2c(cc1CCC)OCO2 | inactive | 
O=c1[nH]c(=O)n([C@H]2C[C@H](O)[C@@H](CO)O2)cc1I | inactive | 
CCCCCCCCCCCCCC=O |  | 2.5% [at 8.39 µM]
CC(C)NC(=O)NC(C)C | inactive | 
CCN(CC)CCOCCOC(=O)C1(c2ccccc2)CCCC1 | inactive | 
CCc1ccc(O)c(OC)c1 | inactive | 
CCS(=O)(=O)c1ccc(OC)c(C(=O)OC)c1 | inactive | 
Nc1nc2c(ncn2COC(CO)CO)c(=O)[nH]1 | inactive | 
C=CCS(=O)(=O)O | inactive | 
CCCCC/C=C\CCC=O | inactive | 
OCCOc1ccc(OCCO)cc1 | inactive | 
O=[N+]([O-])c1ccc(F)cc1F | inactive | 

SMILES | outcome | activity, negative = cytotoxicity
CCOC(=O)c1c(C)n(C)c2ccc(O)cc12 | inactive | 
CC(=O)Nc1ccc(S(N)(=O)=O)cc1 | inactive | 
O=C(O)c1ccccc1OP(=O)(O)O | inactive | 
CC(C(=O)O)c1ccc(CC2CCCC2=O)cc1 (stereo not given) | inactive | 
C=CCCCCCCCCC=O | inactive | 
N=C(N)c1ccc2cc(OC(=O)c3ccc(N=C(N)N)cc3)ccc2c1 | inactive | 
Cc1cccc(C)c1NC(=O)C(C)N (stereo not given) | inactive | 
Cc1cccn2c(=O)c(-c3nnn[nH]3)cnc12 |  | 0.0857% [at 19 µM]
C[C@H](NC(CCc1ccccc1)C(=O)O)C(=O)N1CCC[C@H]1C(=O)O (stereo not given in full) | inactive | 
CC(=O)OC/C=C(\C)CC/C=C(\C)CCC=C(C)C | inactive | 
Cc1nc2c([nH]1)c(=O)n(C)c(=O)n2Cc1ccco1 | inactive | 
C[N+](C)(C)CC(O)CC(=O)[O-] (stereo not given) | inactive | 
CC/C=C\CC/C=C/CO | inactive | 
COC(=O)[C@@H](N)Cc1ccc(O)c(O)c1 | inactive | 
CCCCCCCCCCCC | inactive | 
O=C(O)CN(CCOCCOCCN(CC(=O)O)CC(=O)O)CC(=O)O |  | 0.0573% [at 0.349 µM]
C[N+](C)(C)CCCCCC[N+](C)(C)C | inactive | 
COC(=O)NN | inactive | 
NC(=O)Nc1ccccc1 | inactive | 
CC(C)(C)c1ccc(O)c(O)c1 | inactive | 
